Source: PubChem (NMMLSC)
Proteasome disasm: blocks ATP-dependent breakdown of the yeast 26S proteasome | anti-FLAG beads, GFP-proteasome disassembly, flow cytometry | inhibition of disassembly, % (test concentration not listed) | 0.2% of 24,000 active | AID 751;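 active = inhibition of disassembly above about 33%, limit read from the data; inconclusive = likely self-fluorescent, control bead median signal at least 40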;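 also: plate controls were ATP control with full disassembly for no effect and ATP-gamma-S intact proteasomes for full effect; higher percent means more bead fluorescence retained so stronger block of disassembly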
Jurkat autofluor: autofluorescence counter-screen for VLA-4 integrin assays; Jurkat cells, compound autofluorescence, flow cytometry; hits give high values; 1 = vehicle-only cell background; fluorescence ratio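 (tested at 10 µM compound in the well)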; 0.61% of 24,000 active;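 active = fluorescence ratio above 2.44, which is 1 plus 3 SD of all ratios; inconclusive = signal too bright to measure linearly, ratio around 10 or more; inactive = fluorescence ratio below 2.44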;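 also: green fluorescence of cells measured with 488 nm excitation and 530 nm emission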
FPRL1 binder: ligands of human FPRL1, also counter-screen for FPR ligands; P25090; FPRL1-expressing cells, fluorescent ligand binding inhibition, flow cytometry; inhibition, % (concentration not given with the values); 0.3% of 24,000 active; AID 441;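 also: 0% = buffer alone and 100% = receptor blocker peptide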
FPR binder: binds the human formylpeptide receptor FPR | AID 440 | P21462 | 0.74% of 24,000 active | FPR-expressing cells, fluorescent ligand binding, flow cytometry | inhibition, % (no concentration beside the values);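 also: 0% = buffer wells and 100% = receptor blocker peptide wells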
Target sequence (P21462 whole entry, looked up): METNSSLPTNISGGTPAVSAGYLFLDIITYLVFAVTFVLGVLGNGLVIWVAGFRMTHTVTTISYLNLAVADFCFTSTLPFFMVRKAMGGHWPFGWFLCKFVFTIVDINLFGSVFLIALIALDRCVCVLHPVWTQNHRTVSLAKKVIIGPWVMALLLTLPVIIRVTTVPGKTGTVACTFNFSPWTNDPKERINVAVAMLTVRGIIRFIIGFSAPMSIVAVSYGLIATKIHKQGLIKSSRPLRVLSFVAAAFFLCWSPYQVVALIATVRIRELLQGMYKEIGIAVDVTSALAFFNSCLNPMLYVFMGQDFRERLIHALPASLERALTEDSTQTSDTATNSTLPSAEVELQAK
VLA-4 allo ag: allosterically activates the human VLA-4 integrin; P13612; Jurkat cells, LDV-FITC binding, flow cytometry; activation, % at 10 µM (by protocol); 24,000 tested, under 10 active;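 active = fluorescent ligand binding to cells raised by more than 40% of the manganese-induced maximum; inconclusive = compound's own fluorescence above 85% of the ligand control signal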;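 also: 0% = ligand binding without compound and 100% = manganese-stimulated maximal binding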
VLA-4 antagonist: inhibitors of LDV-FITC ligand binding to Mn2+-activated human VLA-4 integrin. inhibition, % at 10 µM (by protocol). 0.2% of 24,000 active. Jurkat cells, LDV-FITC binding with Mn2+, flow cytometry; 100% = Mn2+-driven binding gain fully reversed;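 active = inhibition above 50%; inconclusive = compound itself fluorescent, judged against control cell fluorescence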;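 also: 0% = Mn2+ stimulated cells lacking compound and 100% = ligand binding without Mn2+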
* = called active by the depositor; u = inconclusive; x = no result given. Shown are actives, neighbours in structure and some others; about 1.9% of the full set was active somewhere. Rule as the data show it, unless noted: active = inhibition above about 30%; inconclusive = no clear call, values can overlap the other calls; inactive = below that.

SMILES	Proteasome disasm	Jurkat autofluor	FPRL1 binder	FPR binder	VLA-4 allo ag	VLA-4 antagonist
Cc1ccc(/C(O)=C2/C(=O)C(=O)N(CCCn3ccnc3)C2c2ccccn2)cc1 (centres undefined)	x	x	-1	-29	x	x
O=C(O)c1ccc2c(c1)C(=O)N(c1cc(C(=O)O)ccc1Br)C2=O	-1	0.87	8	8	13	-8
CC(=O)OCCNc1cc(N2CCN(C)CC2)c2noc3c2c1C(=O)c1ccccc1-3	-3	1.2	53*	6	-6	14
Cc1noc(/C=C/c2ccco2)c1S(=O)(=O)N1CCC(C(=O)N2c3ccccc3CC2C)CC1 (centres undefined)	105*	1.1	-4	-4	2	-4
CN(C)c1nc(N(C)C)nc(N(C)C)n1	1	1	0	52*	8	-14
Cc1oc(-c2ccc(Cl)cc2)nc1CN1CCCC(C(=O)N2CCN(C(=O)c3ccco3)CC2)C1 (centres undefined)	20	0.92	1	-1	-5	u
Cc1ccc(Cl)cc1N1CCN(S(=O)(=O)c2ccc3c(c2)oc(=O)n3C)CC1	0	1	-7	-2	9	-2
COc1ccc(/C(O)=C2/C(=O)C(=O)N(CCCN(C)C)C2c2ccco2)cc1Cl (centres undefined)	0	1	11	7	1	-14
CCOc1ccc(/C(O)=C2/C(=O)C(=O)N(CC3CCCO3)C2c2ccco2)cc1 (centres undefined)	x	x	26	48*	x	x
CCN(CC)S(=O)(=O)c1ccc(NC2CCCc3ccccc32)nc1 (centres undefined)	1	1.3	-4	2	15	-18
CCOc1ccc(CCNC(=O)C2CCC(=O)N2C2CCCCC2)cc1OCC (centres undefined)	1	0.97	-2	6	1	-11
Cc1ccc(N2CCN(C(=S)c3ccc(N(C)C)cc3)CC2)cc1	6	3.5*	-6	-6	u	u
C=CCN1C(=O)C2(/C(=C(\O)c3ccc4c(c3)OCCO4)C(=O)C(=O)N2CCCOC)c2ccccc21 (centres undefined)	-1	1	2	32*	6	-14
CCCCn1c(NC(=O)c2ccccc2Cl)c(C#N)c2nc3ccccc3nc21	x	x	-1	3	x	x
CCOC(=O)C1CCN(Cc2ccc(C(=O)OC)cc2)CC1	1	1.1	55*	48*	4	-17
CCOC(=O)c1ccc(NC(=O)Nc2ccc3c4c(cccc24)C(=O)N3CC)cc1	1	3.1*	48*	-18	u	u
CC1Cc2ccccc2N1C(=O)c1cc2c(=O)n3ccccc3nc2n1C (centres undefined)	-2	1.3	-3	-1	u	u
Cc1noc(C)c1S(=O)(=O)N1CCC(C(=O)N2CCN(c3ccccc3Cl)CC2)CC1	-3	0.98	-11	0	2	9
COC(=O)Cc1cc(=O)n2[nH]c(C)c(-c3ccccc3)c2n1	x	x	2	5	x	x
Cc1noc(C)c1S(=O)(=O)Nc1ccc(C(=O)NCCc2ccccc2)cc1	-3	1.1	1	-6	-5	55*
CC1CCCCN1S(=O)(=O)c1ccc(C(=O)Nc2nnc(-c3ccccc3Cl)o2)cc1 (centres undefined)	-1	1.1	1	4	-2	-12
Cc1nnc(SCc2ccccc2F)n1NCc1cccs1	-3	1	-2	-2	-7	-7
CCC(=O)c1ccc(OCC(O)Cn2cnc3ccccc32)cc1 (centres undefined)	0	3.2*	-2	-6	u	u
CCOC(=O)C1CCN(C(=O)c2sc3nc(-c4ccccc4)cn3c2C)CC1	0	2.8*	-7	1	u	u
CCCCOc1ccc(OCCCC)c2c1NC1(N2)C(=O)N(C(C)=O)c2ccccc21	6	1	4	3	-2	5
SMILES	Proteasome disasm	Jurkat autofluor	FPRL1 binder	FPR binder	VLA-4 allo ag	VLA-4 antagonist
COc1ccccc1C1/C(=C(\O)c2ccc3c(c2)OCCO3)C(=O)C(=O)N1CCCN(C)C (centres undefined)	x	x	5	-2	x	x
CCOC(=O)C1=C(C)Nc2nnnn2C1c1c[nH]c2ccccc12 (centres undefined)	1	1.1	-5	3	6	-18
COc1cc(-n2nc(C)c3c2OC(N)=C(C#N)C3c2ccccc2)c(Cl)c(Br)c1O (centres undefined)	5	3*	-2	36*	u	u
CCOc1ccc(C(=O)N2CCC(C(=O)c3ccc4c(c3)OCCO4)CC2)cc1	10	1.1	-3	2	-7	18
COC(=O)c1[nH]c(C)c(/C(O)=C2\C(=O)C(=O)N(CCN3CCOCC3)C2c2ccccc2OC)c1C (centres undefined)	x	x	14	4	x	x
CCC1Cc2c(nc3c4c(nc(N5CCOCC5)c(C#N)c24)NC(C)=N3)O1 (centres undefined)	-1	1.3	-1	-1	-2	-6
COC(=O)C1=[N+]([O-])OC(C(=O)OC)C1c1c[nH]c2ccccc12 (centres undefined)	-1	1	77*	35*	6	-4
Cc1cccc(C)c1NC(=O)Cn1c(=O)n(CCCC(=O)NCc2ccco2)c(=O)c2sccc21	-3	0.97	6	-1	4	17
COc1cc(C)nc(SCC(N)=O)n1	-1	1	8	-2	5	-4
Cc1ccc(NC(=O)c2ccc(NS(=O)(=O)c3c(C)noc3C)cc2)cc1C	0	1.1	-5	-1	-15	23
C=CCN(c1ccccc1)S(=O)(=O)c1ccc2c(c1)oc(=O)n2C	0	2.5*	-14	-9	u	u
Cc1ccc(C)c(/C(O)=C2\C(=O)C(=O)N(CCCn3ccnc3)C2c2ccncc2)c1 (centres undefined)	x	x	25	37*	x	x
O=C(O)Cc1cc(I)c(Oc2ccc(O)c(I)c2)c(I)c1	0	1.2	2	-5	4	-18
Cc1cc(SCC(N)=O)nc(SCC(=O)c2ccccc2)n1	0	1	49*	48*	6	-2
CCOc1ccccc1C1C(C#N)=C(N)Nc2onc(-c3ccccc3)c21 (centres undefined)	-1	1.1	20	20	-8	51*
O=C(Cn1c(NCCCO)nc2ccccc21)c1cccs1	0	1	-5	-2	0	-11
Cc1noc(/C=C/c2ccco2)c1S(=O)(=O)N1CCC(C(=O)N(C)Cc2ccccc2)CC1	46*	1.1	-1	-2	-2	24
COc1ccc(Cl)cc1-n1c(=S)sc2c(=O)[nH]c(SCC(=O)NCC3CCCO3)nc21 (centres undefined)	1	1.1	-3	44*	-3	-10
CCCc1noc2c1C(c1ccoc1)C(C#N)=C(N)N2 (centres undefined)	1	0.97	6	-3	-7	12
O=C1C(C23CC4CC(CC(C4)C2)C3)C(=O)N(c2ccccc2)N1c1ccccc1	x	1	1	73*	-6	41
Cc1noc(C)c1S(=O)(=O)Nc1ccc(C(=O)NC2CCCCC2)cc1	3	3*	-26	-4	u	u
